Bioassay records deposited in PubChem BioAssay by The Scripps Research Institute Molecular Screening Center.
In the library only some 3.4% were active in any assay of this set; here they are far more common.
TEAD-YAP block: TEAD-YAP interaction inhibition; HEK-TIYL cells, TEAD-Gal4/YAP UAS-luciferase luminescence; inhibition, % at 9.12 µM; actives 1.4% (n = 640,000); in the data active = inhibition above about 32%;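 note: 0% = median of test compound wells and 100% = reference inhibitor wells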
GPR151 ag: activates the human receptor GPR151; actives 1% (n = 650,000); Q8TDV0; activation, % at 11.2 µM; AID 1508602; PathHunter beta-arrestin GPR151 cells, luminescence; in the data active = activation above about 4.9%;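 note: 0% = median of compound wells and 100% = cells with positive control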
Target sequence (Q8TDV0 whole entry, looked up): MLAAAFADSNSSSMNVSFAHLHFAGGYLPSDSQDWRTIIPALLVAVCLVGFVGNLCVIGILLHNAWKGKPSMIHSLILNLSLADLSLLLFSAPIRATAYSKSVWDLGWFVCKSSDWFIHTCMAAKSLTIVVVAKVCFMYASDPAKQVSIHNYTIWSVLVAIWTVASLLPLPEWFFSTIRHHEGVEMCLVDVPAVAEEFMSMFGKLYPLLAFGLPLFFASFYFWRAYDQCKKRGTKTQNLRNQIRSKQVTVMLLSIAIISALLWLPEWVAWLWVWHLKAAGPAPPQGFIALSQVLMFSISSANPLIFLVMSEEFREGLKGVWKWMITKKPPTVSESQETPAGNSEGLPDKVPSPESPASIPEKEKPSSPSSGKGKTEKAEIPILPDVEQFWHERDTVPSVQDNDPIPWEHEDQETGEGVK
MITF inh: human MITF inhibition, primary screen. O75030. AlphaScreen MITF homodimerization, bead proximity signal. inhibition, % at 2.6 µM. actives 0.91% (n = 650,000); in the data active = inhibition above about 50%;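 note: 0% = vehicle wells with protein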
FBW7 activator: activators of human E3 ligase FBW7. Q969H0. AlphaScreen FBW7–phospho-cyclin E peptide binding, activator screen. normalized activity (activation), % at 26.1 µM. actives 0.13% (n = 650,000); in the data active = normalized activity above about 1.9%;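 note: purified mutant Fbw7 with reduced substrate affinity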
MITF confirm: human MITF inhibition, confirmation; AID 1259372; actives 16% (n = 4,700); inhibition, % at 2.6 µM; shares compounds with MITF inh; AlphaScreen MITF homodimerization, biotin/His-MITF beads;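 active = inhibition above a cutoff derived from the DMSO control wells, cut at about 28% in these data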;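 note: 0% = MITF dimer wells with DMSO only; inhibitors lower the bead chemiluminescence by keeping MITF from dimerizing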
AS interf DR: AlphaScreen optical interference, dose response counter-screen; shares compounds with MITF inh; AlphaScreen optical interference counterscreen, cell-free; IC50, µM; actives 6% (n = 480); call rule not given here
AlphaScreen intf2: counter-screen: compounds optically interfering with AlphaScreen | shares compounds with MITF inh | LysRS AlphaScreen counterscreen, signal interference, triplicate | inhibition, % at 2.6 µM | actives 7.6% (n = 4,700) | AID 1259376;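 active = inhibition above a cutoff derived from the DMSO control wells, cut at about 30% in these data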
The depositor's hits bear a star.

Results for O=C(N/N=C/C=C/c1ccco1)c1ccncc1 ?
TEAD-YAP block: 5; GPR151 ag: 0; MITF inh: 67*; FBW7 activator: -1; MITF confirm: 76*; AS interf DR: >6.5; AlphaScreen intf2: -3

What do the screens show for `O=[N+]([O-])c1ccc(CN2CCN(C3CCCC3)CC2)cc1`?
TEAD-YAP block: -3; GPR151 ag: -1; MITF inh: 61*; FBW7 activator: 0; MITF confirm: 1; AlphaScreen intf2: -4

Results for COc1ccc(/C=N/NC(=O)C(=O)Nc2cccc(Br)c2)cc1OC ?
TEAD-YAP block: 13; GPR151 ag: 0; MITF inh: 1; FBW7 activator: 0

How did C=CCn1c(SCc2csc(C)n2)nc2scc(-c3ccc(OC)cc3)c2c1=O do in these assays?
TEAD-YAP block: -11; GPR151 ag: -2; MITF inh: -4; FBW7 activator: 0

Results for Cc1ccccc1C(=O)N/N=C/c1cc([N+](=O)[O-])ccc1O ?
TEAD-YAP block: 19; GPR151 ag: -2; MITF inh: 47; FBW7 activator: -1

What do the screens show for `C=CCc1cc(Cl)ccc1OCCOCCNCCOC`?
TEAD-YAP block: 3; GPR151 ag: 1; MITF inh: 56*; FBW7 activator: 0; MITF confirm: 42*; AS interf DR: >6.5; AlphaScreen intf2: 0

How did Cc1ccc(C23CC4CC(CC(C4)C2)C3)cc1[N+](=O)[O-] do in these assays?
TEAD-YAP block: -4; GPR151 ag: 1; MITF inh: 54*; FBW7 activator: 0; MITF confirm: 4; AlphaScreen intf2: 13

Results for O=c1cc2ncc(-c3[nH]ncc3[N+](=O)[O-])cn2[nH]1 ?
TEAD-YAP block: 4; GPR151 ag: 0; MITF inh: 5; FBW7 activator: 0

What do the screens show for `O=C(Nc1ccc(NC(=O)c2cccs2)cc1)c1ccco1`?
TEAD-YAP block: -47; GPR151 ag: -3; MITF inh: 76*; FBW7 activator: 0; MITF confirm: -3; AlphaScreen intf2: -4

Results for c1cncc(CNc2nc(NCCN3CCOCC3)c3ncn(-c4ccsc4)c3n2)c1 ?
TEAD-YAP block: -1; GPR151 ag: -1; MITF inh: -10; FBW7 activator: 0

What do the screens show for `O=C(COc1ccccc1C(=O)OC1CCCC1=O)Nc1cccc(C(F)(F)F)c1` (stereo unspecified)?
TEAD-YAP block: 6; GPR151 ag: 2; MITF inh: 62*; FBW7 activator: 0; MITF confirm: 72*; AS interf DR: >6.8; AlphaScreen intf2: 3

What do the screens show for `Oc1c(Br)cc(CN2CCCCC2)c2cccnc12`?
TEAD-YAP block: 66*; GPR151 ag: 0; MITF inh: 92*; FBW7 activator: -1; MITF confirm: 112*; AlphaScreen intf2: 101*

What do the screens show for `O=C(COc1ccccc1)N1CCC(Cn2cnc3ccccc32)CC1`?
TEAD-YAP block: 7; GPR151 ag: -1; MITF inh: 56*; FBW7 activator: 0; MITF confirm: 9; AlphaScreen intf2: 12

Results for O=C(NC1CCCCC1)C(C(F)(F)F)(C(F)(F)F)C(F)(F)F ?
TEAD-YAP block: 7; GPR151 ag: -1; MITF inh: 6; FBW7 activator: 0

How did COc1ccc(NC(=O)CN2C(=O)C(C)Oc3ccc(C)cc32)cc1 (stereo unspecified) do in these assays?
TEAD-YAP block: 5; GPR151 ag: -1; MITF inh: 23; FBW7 activator: 0

What do the screens show for `O=C(Nc1ccccc1C(=O)O)c1cncc(Br)c1`?
TEAD-YAP block: -9; GPR151 ag: -4; MITF inh: 57*; FBW7 activator: 0; MITF confirm: 11; AlphaScreen intf2: 14

What do the screens show for `Cc1ccc(C(C)C)c(OCC#CCN2CCOCC2)c1`?
TEAD-YAP block: -10; GPR151 ag: -1; MITF inh: 55*; FBW7 activator: 0; MITF confirm: 4; AlphaScreen intf2: 14

How did O=C(CCc1ccccc1)OCC(=O)c1c[nH]c2ccccc12 do in these assays?
TEAD-YAP block: -9; GPR151 ag: 3; MITF inh: 7; FBW7 activator: 0

How did COc1cc(CN2CCN(C3CCCCCC3)CC2)cc(OC)c1O do in these assays?
TEAD-YAP block: -8; GPR151 ag: 0; MITF inh: 58*; FBW7 activator: 1; MITF confirm: 6; AlphaScreen intf2: 14
